HPGD block = blocks human HPGD enzyme activity; P15428; purified HPGD, NADH fluorescence kinetic, PGE2 substrate; Potency, µM, usual class: inhibitors; 150,000 tested, 4.3% active; active = well fitted inhibition curve with a large enough effect, not every such curve was filed as active; inconclusive = small, poorly fitted or top-dose-only effect, or another doubt; inactive = no such curve, though single readings can be large or run the other way
Target sequence (P15428 whole entry, looked up): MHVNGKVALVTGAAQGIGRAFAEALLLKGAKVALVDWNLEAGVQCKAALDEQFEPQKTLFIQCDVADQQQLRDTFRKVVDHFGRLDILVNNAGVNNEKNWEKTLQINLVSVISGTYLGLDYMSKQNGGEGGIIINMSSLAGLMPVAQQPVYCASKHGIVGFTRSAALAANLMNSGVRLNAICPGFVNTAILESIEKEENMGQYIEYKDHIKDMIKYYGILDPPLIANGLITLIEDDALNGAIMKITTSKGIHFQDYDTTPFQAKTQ
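NADH formation kinetics: reaction with 30 uM PGE2 and 1 mM NAD+ (final), 20 nM enzyme, Tris-HCl pH 8 with Tween 20, after 15 min compound preincubation at room temperature. Fluorescence change, last versus first of five reads.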
ALOX12 inhib = inhibitors of human 12-lipoxygenase (ALOX12); Potency, µM (series often up to 57.1 µM), most hits filed as inhibitors; purified 12-hLO, xylenol orange hydroperoxide absorbance; 150,000 tested, 0.12% active; P18054; note: nearly all actives have a fitted effect of over 55% in size
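150 nM 12hLO, 25 mM Hepes pH 7.0 + 0.01% Triton X-100; cpd preinc 15 min RT; 40 uM arachidonic acid, 30 min RT; Fe-XO 30 min; A573/A405 ratio as read-out.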
IMPase Li inh = cell-permeable IMPase inhibitors with lithium potentiation; CHO-M1 cells, IP1 TR-FRET (IP-One), carbachol + lithium; Potency, µM (titrated, usually from 59.4 µM), hits mostly inhibitors; 210,000 tested, 0.35% active; AID 1457;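 note: IP1 builds up when IMPase is blocked and the TR-FRET signal falls; nearly all actives have a fitted effect of over 50% in size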
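IP1 accumulation measured by competitive TR-FRET in lysed CHO-M1 cells after 30 min compound exposure at 37C, with a small lithium addition to potentiate weak responses. Hill-equation AC50 from ratio and donor-channel data.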
ALDH1A1 inh = blocks purified human ALDH1A1 activity; Purified ALDH1A1, NADH fluorescence, propionaldehyde substrate; Potency, µM (highest dose often 75.3 µM), hits mostly inhibitors; 220,000 tested, 7.3% active; active = well fitted inhibition curve with a large enough effect, not every such curve was filed as active; inconclusive = small, poorly fitted or top-dose-only effect, or another doubt; inactive = no such curve, though single readings can be large or run the other way
IMPase inh = cell-permeable inhibitors of inositol monophosphatase (IMPase); inhibition (IP1 accumulation), % at 46.1 µM; P97697; AID 901; CHO-M1 cells, IP1 accumulation, HTRF TR-FRET ratio; 120,000 tested, under 10 active; active = well fitted curve in the direction sought with a large enough effect in the signal ratio, not every such curve was filed as active; inconclusive = small, poorly fitted or top-dose-only effect, or a change in a side signal; inactive = no such curve, though single readings can be large or run the other way; the % refers to the signal ratio;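 note: cells stimulated with carbachol in lithium chloride buffer; higher means more IMPase inhibition seen as more IP1 and lower FRET ratio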
Target sequence (P97697 whole entry, looked up): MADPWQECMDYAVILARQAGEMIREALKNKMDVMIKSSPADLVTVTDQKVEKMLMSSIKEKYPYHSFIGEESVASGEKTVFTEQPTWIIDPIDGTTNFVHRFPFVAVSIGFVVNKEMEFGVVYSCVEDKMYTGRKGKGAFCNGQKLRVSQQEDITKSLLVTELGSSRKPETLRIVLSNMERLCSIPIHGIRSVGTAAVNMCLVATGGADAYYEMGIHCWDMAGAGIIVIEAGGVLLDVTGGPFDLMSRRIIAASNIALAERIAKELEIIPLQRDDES
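Seeded CHO-M1 cells were dosed with compound at up to 46 uM, stimulated with carbachol for 30 min, then lysed in IP-One detection reagents. Higher IP1 lowers the TR-FRET signal.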
PNC assembly inh = inhibitors of perinucleolar compartment assembly. PC3M PTB-GFP, PNC prevalence imaging, 16 h; stronger effect = lower value. activity change (PNC), negative = inhibition, % at 10 µM. 140,000 tested, 3.1% active;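 active = readout at or below -70, meaning at least 70% loss of cells showing the perinucleolar compartment, a nuclear body marking cancer cells; inconclusive = readout between -30 and a set limit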
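Read-out is percentage of cells bearing a perinucleolar compartment, from automated 20x imaging of fixed, Hoechst-stained PC3M PTB-GFP cells. Cells were seeded 4 h, then exposed 16 h to compound (23 nl of library stock) in duplicate plates.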
Hits are given with their value; . = inactive; ? = inconclusive; / = no result given; [ ] = another dose, or the depositor's remark. Most compounds without a hit are left out; they make up all but 11% or so of the library. Unless noted, calls come from the whole dose curve; as a rule, active = well fitted curve in the direction sought with a large enough effect; inconclusive = small, poorly fitted or top-dose-only effect, or another doubt; inactive = no such curve, though single readings can be large; an effect the other way counts as inactive or inconclusive.

SMILES	HPGD block	ALOX12 inhib	IMPase Li inh	ALDH1A1 inh	IMPase inh	PNC assembly inh
O=C1OC(Cc2ccccn2)C(O)=C1C1=NCCCN1 (centres undefined)	.	.	.	.	/	-83
Cc1cc(NC(=O)CN2C(=O)CC(c3ccco3)Sc3ccccc32)no1 (centres undefined)	.	.	.	14µM	.	.
Cc1ccccc1/C=C1\SC(=S)N(/N=C/c2cc([N+](=O)[O-])ccc2O)C1=O	/	/	.	0.4µM	/	/
COc1ccc(-n2c(=O)c(CCc3ccccc3)nc3cnc(OC)nc32)cc1	/	/	.	.	/	/
CCN(Cc1ccncc1)Cc1cn[nH]c1-c1ccc(OC)cc1F	/	/	.	14µM	/	/
O=C(Cn1ccc([N+](=O)[O-])n1)Nc1nccs1	.	.	.	.	/	.
O=C(CCNc1cccc(F)c1)c1cccc([N+](=O)[O-])c1	/	/	.	0.631µM	/	/
O=C(NCCN1CCOCC1)c1ccc2c(c1)N(Cc1ccccc1F)C(=O)CS2	.	.	.	.	.	.
COc1ccc(/C=C/C(=O)OCC(=O)NCC2CCCO2)cc1 (centres undefined)	.	.	.	?	/	-82
Cc1nonc1CN(C)C(=O)CC1C(=O)NCCN1Cc1c(F)cccc1Cl (centres undefined)	/	/	.	.	/	/
COc1cc2c(cc1OC)C(c1ccccc1)CN(C)CC2 (centres undefined)	.	/	.	.	/	/
CCOC(=O)C1=C(C)NC(=O)NC1c1ccc2c(c1)OCCO2 (centres undefined)	.	.	.	.	.	-100
CCOC(=O)C1=C(c2ccccc2)NC(=O)NC1c1ccc(OC)cc1 (centres undefined)	/	/	.	.	/	/
Cc1ccc(S(=O)(=O)NN2C(=O)/C(=C/c3ccccn3)SC2=S)cc1	.	.	.	?	/	.
O=C(NNc1cc(Br)c(O)c(Br)c1)c1ccccc1	/	/	.	17.8µM	/	/
Cc1cc(C)n(C(=O)c2cc3c(s2)CCCC3)n1	.	.	.	20µM	.	.
CC(=O)OC[C@@H]1O[C@@H](O/N=C2/C[C@@H](O)[C@@H](O)[C@@H]3[C@@H]4C(=O)N(C(C)(C)C)C(=O)[C@H]4CC[C@H]23)[C@H](OC(C)=O)[C@H](OC(C)=O)[C@@H]1OC(C)=O	/	/	/	.[13.5 µM]	/	/
O=[N+]([O-])c1ccccc1-c1ccc(C(=S)N2CCCC2)o1	/	/	.	2.2µM	/	/
O=C1CSC(=Nc2cc(Cl)ccc2Cl)N1	10µM	.	.	.	.	.
O=C(CCn1cccc1)NCc1ccc2c(c1)OCO2	20µM	.	.	.	.	.
CC1CCN(c2c(NCC3CCC(C(=O)N4CCc5ccccc5C4)CC3)c(=O)c2=O)CC1 (centres undefined)	2.5µM	.	.	.	.	.
Cc1ccc(C(=O)NCc2ccc(Cl)c(Cl)c2)o1	13µM	.	.	.	.	.
NC(=O)COC(=O)c1sc2ccccc2c1Cl	/	/	.	.	/	/
O=C1N(Cc2cccc(Cl)c2)C[C@@H]2C[C@@H](c3cccn3-c3cccnc3)N3CCC[C@@]123	/	/	.	7.08µM	/	/
O=c1c2ccccc2n2cnnc2n1-c1ccccc1	.	.	.	.	.	.
SMILES	HPGD block	ALOX12 inhib	IMPase Li inh	ALDH1A1 inh	IMPase inh	PNC assembly inh
COCCn1nnnc1CN(Cc1cccnc1)Cc1cc2cc(OC)ccc2[nH]c1=O	?	.	.	?	.	?
COc1ccc(Nc2oc(COc3ccccc3OC)nc2C#N)cc1	14µM	.	.	.	/	.
COc1ccc(OCC(=O)OCC(=O)NCc2ccco2)cc1	.	.	.	.	.	.
CNS(=O)(=O)/C=C/c1ccccc1	/	/	.	.	/	/
CCOC(=O)N/N=C1/C[C@@H](O)[C@@H](O)[C@@H]2[C@@H]3C(=O)N(C4CCCCC4)C(=O)[C@H]3CC[C@@H]12	/	/	/	.[13.5 µM]	/	/
CC1=C(C(=O)OC2CCCCCC2)C(c2ccc(C)o2)C2=C(CCCC2=O)N1 (centres undefined)	?	.	.	?	.	.
CC(C)N(C)NC(=S)Nc1ccccc1	.	.	.	.	/	?
O=C(Nc1cc(C(=O)N2CCOCC2)ccc1N1CCCC1)c1cccs1	.	.	.	.	?	.
CC(=O)c1sc(Nc2ccccn2)nc1C	.	.	14.1µM	20µM	?	?
O=C(c1cn(-c2ccccc2)nc1-c1cccc(Br)c1)N1CCOCC1	/	/	.	25µM	/	/
CCc1c2c(nc3c(C(C)C)cccc13)-c1cccc(=O)n1C2	?	.	.	?	/	/
CN1CCN(c2ccccc2NC(=O)c2cc3ccccc3o2)CC1	.	.	.	.	.	.
COc1ccc(S(=O)(=O)NCCSCc2ccco2)cc1	.	.	.	2.8µM	.	?
Cn1c(=O)c2c(nc(CN3CCC(C(N)=O)CC3)n2CCc2ccccc2)n(C)c1=O	.	.	.	4.5µM	.	.
CN(C)CN1CSC(=S)N(CN(C)C)C1	3.2µM	.[11.4 µM]	.	4µM	/	/
Clc1ccc(CSc2ccc(-c3ccco3)nn2)cc1	/	/	.	.	/	/
COc1ccc(-n2c(=O)c(C)nc3cnc(Nc4ccccc4)nc32)cc1	.	.	.	.	/	/
O=C(CCc1c[nH]c2ccccc12)NCC(=O)Nc1ccc(F)c(F)c1F	/	/	.	.	/	/
O=C(C1CCN(C2CC(=O)N(c3cccc(Cl)c3)C2=O)CC1)N1CCCCCC1 (centres undefined)	.	.	.	20µM	.	.
Cc1noc(NC(=O)c2c(-c3c(Cl)cccc3Cl)noc2C)c1[N+](=O)[O-]	/	/	/	.	/	/
CCN(Cc1ccncc1)C(=O)C(CO)c1ccccc1 (centres undefined)	.	/	.	.	/	/
Nc1ncn([C@H]2O[C@@H](CO)[C@@H](O)[C@@H]2O)c(=O)n1	.	.	.	.	.	/
Cc1nc(N2CCN(C(=O)c3ccco3)CC2)c2oc3ccccc3c2n1	.	.	.	28.2µM	.	.
Cc1ccc(-c2cc(=O)c3ccccc3[nH]2)cc1	?	.[0.00818 µM]	.	.	/	.
COc1cc(OC)c2c(c1)OC(c1ccc(OC)c(OC)c1)C(O)C2=O (centres undefined)	.	.	.	?	?	.
SMILES	HPGD block	ALOX12 inhib	IMPase Li inh	ALDH1A1 inh	IMPase inh	PNC assembly inh
COc1cccc([C@@H]2Oc3ccc(OC)cc3/C(=N/OC[C@@H](C)[C@H](OCc3ccccc3)C(C)C)[C@@H]2O)c1	/	/	/	.[13.5 µM]	/	/
CCCC(=O)Nc1nc2c(OC)ccc(OC)c2s1	.	.	.	16µM	.	.
O=c1c(-c2cc(F)cc(F)c2)nc2cnc(N3CCOCC3)nc2n1-c1ccccc1	?	.	.	?	/	/
CCNS(=O)(=O)c1ccc(NC(=O)c2ccc(Cn3cc([N+](=O)[O-])cn3)o2)cc1	/	/	.	18.9µM	/	/
CC12CN3CC(C)(CN(C1)C3c1c[nH]c3ccccc13)C2=O (centres undefined)	/	/	.	.	/	/
C/C=C\C1=C(CO)C(=O)[C@@H]2OC2C1=O (some centres undefined)	/	/	/	0.708µM	/	/
COc1ccccc1CN1CCCC2(CCN(S(C)(=O)=O)CC2)C1	.	.	.	.	/	/
